“And” between values parts separate entries of the source, which are not always exact repeats. Identical values can stand only once. Among all 5,500 compounds or so, about 2,000 (36%) were called active. About 18% were inconclusive and are not listed. Rule as the data show it: active = normalized growth mostly below about 0.91 (no sharp cut-off); inconclusive = no clear call, values can overlap the other calls; inactive = mostly above about 0.92. The list shows a part of the results.
Test: chemical genetic growth profiling, strain panel (AID 1159580);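 also: tested at 20 µM; growth read once vehicle control cultures reached saturation at 30 °C; 1 = growth at the plate median or of vehicle wells; lower values mean less growth of the strain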
Details: growth OD

Measured: normalized growth

NCCc1c[nH]c2ccccc12
inactive: S. cerevisiae deletion strains, locus YJR075W, strain HOC1, stronger effect = lower value 1.01 and 0.992 | S. cerevisiae deletion strains, locus YKL009W, strain mrt4, stronger effect = lower value 0.991 | S. cerevisiae deletion strains, locus YKL068W, stronger effect = lower value 0.987 | S. cerevisiae deletion strains, locus YKL085W, strain MDH1 (second series), stronger effect = lower value 0.996 | S. cerevisiae deletion strains, locus YKL085W, strain MDH1, stronger effect = lower value 0.996 | S. cerevisiae deletion strains, locus YKL160W, strain elf1, stronger effect = lower value 0.968 | S. cerevisiae deletion strains, locus YKL190W, strain CNB1, stronger effect = lower value 0.996 | S. cerevisiae deletion strains, locus YKR001C, strain vps1, stronger effect = lower value 0.987 | S. cerevisiae deletion strains, locus YKR026C, strain gcn3, stronger effect = lower value 0.958 | S. cerevisiae deletion strains, locus YKR091W, strain srl3, stronger effect = lower value 0.976 | S. cerevisiae deletion strains, locus YLL001W, strain dnm1, stronger effect = lower value 0.958 | S. cerevisiae deletion strains, locus YLL026W, stronger effect = lower value 0.941 | S. cerevisiae deletion strains, locus YLL041C, strain sdh2, stronger effect = lower value 0.965 | S. cerevisiae deletion strains, locus YLR027C, strain aat2, stronger effect = lower value 0.974 | S. cerevisiae deletion strains, locus YLR039C, strain RIC1, stronger effect = lower value 0.988 | S. cerevisiae deletion strains, locus YLR058C, strain SHM2, stronger effect = lower value 0.975 | S. cerevisiae deletion strains, locus YLR102C, strain apc9, stronger effect = lower value 0.996 | S. cerevisiae deletion strains, locus YLR113W, strain HOG1, stronger effect = lower value 0.999 | S. cerevisiae deletion strains, locus YLR221C, strain rsa3, stronger effect = lower value 0.998 | S. cerevisiae deletion strains, locus YLR258W, strain gsy2, stronger effect = lower value 0.965 | S. cerevisiae deletion strains, locus YLR262C, strain YPT6 (second series), stronger effect = lower value 0.956 | S. cerevisiae deletion strains, locus YLR262C, strain YPT6, stronger effect = lower value 0.934 | S. cerevisiae deletion strains, locus YLR268W, strain sec22, stronger effect = lower value 1.06 | S. cerevisiae deletion strains, locus YLR320W, strain mms22, stronger effect = lower value 0.985 | S. cerevisiae deletion strains, locus YLR330W, strain CHS5, stronger effect = lower value 0.973 | S. cerevisiae deletion strains, locus YLR342W, strain FKS1 (second series), stronger effect = lower value 0.986 | S. cerevisiae deletion strains, locus YLR342W, strain FKS1, stronger effect = lower value 0.972 | S. cerevisiae deletion strains, locus YLR357W, strain rsc2, stronger effect = lower value 0.987 | S. cerevisiae deletion strains, locus YLR370C, strain arc18, stronger effect = lower value 0.94 | S. cerevisiae deletion strains, locus YLR371W, strain rom2, stronger effect = lower value 0.982 | S. cerevisiae deletion strains, locus YLR384C, strain iki3, stronger effect = lower value 0.949 | S. cerevisiae deletion strains, locus YLR418C, strain cdc73, stronger effect = lower value 0.99 | S. cerevisiae deletion strains, locus YML016C, strain PPZ1, stronger effect = lower value 0.99 | S. cerevisiae deletion strains, locus YML032C, strain rad52, stronger effect = lower value 1.01 | S. cerevisiae deletion strains, locus YML120C, strain ndi1, stronger effect = lower value 0.962 | S. cerevisiae deletion strains, locus YML124C, strain tub3, stronger effect = lower value 0.988 | S. cerevisiae deletion strains, locus YMR058W, strain fet3, stronger effect = lower value 0.96 | S. cerevisiae deletion strains, locus YMR078C, strain ctf18, stronger effect = lower value 0.986 | S. cerevisiae deletion strains, locus YMR125W, strain sto1, stronger effect = lower value 0.96 | S. cerevisiae deletion strains, locus YMR129W, stronger effect = lower value 0.973 | S. cerevisiae deletion strains, locus YMR205C, strain PFK2, stronger effect = lower value 0.975 | S. cerevisiae deletion strains, locus YMR223W, strain ubp8, stronger effect = lower value 0.955 | S. cerevisiae deletion strains, locus YMR231W, strain pep5, stronger effect = lower value 0.97 | S. cerevisiae deletion strains, locus YMR263W, strain SAP30, stronger effect = lower value 0.995 | S. cerevisiae deletion strains, locus YMR307W, strain GAS1, stronger effect = lower value 0.987 | S. cerevisiae deletion strains, locus YNL067W, strain RPL9B, stronger effect = lower value 1.03 | S. cerevisiae deletion strains, locus YNL071W, strain lat1, stronger effect = lower value 0.973 | S. cerevisiae deletion strains, locus YNL128W, strain TEP1, stronger effect = lower value 0.976 | S. cerevisiae deletion strains, locus YNL153C, strain GIM3, stronger effect = lower value 1.02 | S. cerevisiae deletion strains, locus YNL175C, strain NOP13, stronger effect = lower value 1 | S. cerevisiae deletion strains, locus YNL183C, strain NPR1, stronger effect = lower value 0.97 | S. cerevisiae deletion strains, locus YNL197C, strain WHI3, stronger effect = lower value 0.989 | S. cerevisiae deletion strains, locus YNL209W, strain ssb2, stronger effect = lower value 0.96 | S. cerevisiae deletion strains, locus YNL224C, strain SQS1, stronger effect = lower value 1 | S. cerevisiae deletion strains, locus YNL233W, strain BNI4, stronger effect = lower value 1.01 | S. cerevisiae deletion strains, locus YNL248C, strain rpa49, stronger effect = lower value 0.986 | S. cerevisiae deletion strains, locus YNL250W, strain rad50, stronger effect = lower value 0.974 | S. cerevisiae deletion strains, locus YNL271C, strain bni1, stronger effect = lower value 0.994 | S. cerevisiae deletion strains, locus YNL298W, strain CLA4, stronger effect = lower value 0.995 | S. cerevisiae deletion strains, locus YNL307C, strain MCK1, stronger effect = lower value 0.984 | S. cerevisiae deletion strains, locus YNL322C, strain KRE1 (second series), stronger effect = lower value 0.943 | S. cerevisiae deletion strains, locus YNL322C, strain KRE1, stronger effect = lower value 0.988 | S. cerevisiae deletion strains, locus YNR049C, strain mso1, stronger effect = lower value 0.959 | S. cerevisiae deletion strains, locus YNR052C, strain pop2, stronger effect = lower value 0.985 | S. cerevisiae deletion strains, locus YOL006C, strain TOP1, stronger effect = lower value 1.05 | S. cerevisiae deletion strains, locus YOL012C, strain htz1 1.16 | S. cerevisiae deletion strains, locus YOL147C, strain pex11, stronger effect = lower value 0.988 | S. cerevisiae deletion strains, locus YOR001W, strain rrp6, stronger effect = lower value 0.971 | S. cerevisiae deletion strains, locus YOR061W, strain CKA2, stronger effect = lower value 0.97 | S. cerevisiae deletion strains, locus YOR069W, strain VPS5, stronger effect = lower value 0.992 | S. cerevisiae deletion strains, locus YOR070C, strain gyp1, stronger effect = lower value 0.982 | S. cerevisiae deletion strains, locus YOR080W, strain dia2, stronger effect = lower value 0.959 | S. cerevisiae deletion strains, locus YOR083W, strain WHI5 (second series), stronger effect = lower value 0.966 | S. cerevisiae deletion strains, locus YOR083W, strain WHI5, stronger effect = lower value 0.982 | S. cerevisiae deletion strains, locus YOR106W, strain vam3, stronger effect = lower value 0.942 | S. cerevisiae deletion strains, locus YOR136W, strain idh2, stronger effect = lower value 0.978 | S. cerevisiae deletion strains, locus YOR144C, strain elg1, stronger effect = lower value 0.999 | S. cerevisiae deletion strains, locus YOR184W, strain ser1, stronger effect = lower value 1 | S. cerevisiae deletion strains, locus YOR231W, strain MKK1, stronger effect = lower value 0.979 | S. cerevisiae deletion strains, locus YOR265W, strain rbl2, stronger effect = lower value 0.954 | S. cerevisiae deletion strains, locus YOR270C, strain vph1, stronger effect = lower value 0.892 | S. cerevisiae deletion strains, locus YOR290C, strain snf2, stronger effect = lower value 0.959 | S. cerevisiae deletion strains, locus YOR316C, strain cot1, stronger effect = lower value 0.995 | S. cerevisiae deletion strains, locus YPL051W, strain arl3, stronger effect = lower value 0.973 | S. cerevisiae deletion strains, locus YPL055C, strain LGE1, stronger effect = lower value 0.99 | S. cerevisiae deletion strains, locus YPL078C, strain atp4, stronger effect = lower value 0.943 | S. cerevisiae deletion strains, locus YPL106C, strain sse1, stronger effect = lower value 0.916 | S. cerevisiae deletion strains, locus YPL240C, strain hsp82, stronger effect = lower value 0.962 | S. cerevisiae deletion strains, locus YPL241C, strain CIN2, stronger effect = lower value 0.99 and 0.999 | S. cerevisiae deletion strains, locus YPL256C, strain CLN2, stronger effect = lower value 0.951 | S. cerevisiae deletion strains, locus YPR119W, strain clb2, stronger effect = lower value 0.992 | S. cerevisiae deletion strains, locus YPR141C, strain kar3, stronger effect = lower value 0.983 | S. cerevisiae deletion strains, locus YPR163C, strain tif3, stronger effect = lower value 0.986 | S. cerevisiae deletion strains, locus YPR167C, strain met16, stronger effect = lower value 0.994 | S. cerevisiae deletion strains, strain wtn01, stronger effect = lower value 1.02 | S. cerevisiae strains, strain wild type, stronger effect = lower value 0.987
